Most compounds without a hit are left out; they make up all but 0.81% or so of the library.
TbPYK inhibitor: qHTS of Trypanosoma Brucei Inhibitors; pyruvate kinase (Trypanosoma brucei), Q57TT1; TbPYK enzyme, Kinase-Glo Plus ATP luminescence, 45 min; Potency, µM (doses to about 76.8 µM), for inactives: top-dose activity, negative = inhibition, hits mostly inhibitors; 410,000 compounds, 0.12% hits; AID 624173, 2012; also: potency is read from the fitted curve at half-maximal effect; % is scaled to controls: 0 for no effect and ±100 for the full control effect; nearly all actives have a fitted effect of over 50% in size
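Luminescent Kinase-Glo Plus end-point after 45 min room-temperature reaction of T. brucei pyruvate kinase started with 130 uM ADP (final). Buffer TEA 50 mM pH 7.2 with KCl, MgCl2, BSA, Tween-20; titration-based qHTS with fitted concentration-effect curves.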
RE007 growth inh: qHTS Assay for Inhibitors of the HIV-1 protein Vpr; AID 651644, 2012; S. pombe RE007 Vpr strain, BacTiter-Glo ATP luminescence, 24 h; 360,000 compounds, 0.21% hits; Potency, µM (highest dose often 92.2 µM), inactives show at the highest dose activity change, negative = less growth, actives largely listed as inhibitors; active = well fitted falling curve with a large enough effect; inconclusive = small, poorly fitted or top-dose-only effect; inactive = no such curve, though single readings can be large or run the other way; also: potency is read from the fitted curve at half-maximal effect; % is scaled to controls: 0 for no effect and ±100 for the full control effect; nearly all actives have a fitted effect of over 50% in size
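Fission yeast RE007 carrying one integrated HIV-1 vpr copy, seeded at OD 0.01 in PMG+AL medium with 23 nL pinned compound. Grown 24 h at 30 degrees; viability read by BacTiter-Glo luminescence after 5 min.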
LmPK inhibitor: qHTS Assay for Inhibitors of Leishmania Mexicana Pyruvate Kinase (LmPK); Q27686; purified LmPK, Kinase-Glo ATP luminescence, 1 h; Potency, µM (doses to about 57.5 µM), for the others: at the highest dose activity change, negative = inhibition, hits mostly inhibitors; 290,000 compounds, 0.37% hits; also: potency is read from the fitted curve at half-maximal effect; % is scaled to controls: 0 for no effect and ±100 for the full control effect
Target sequence (Q27686 whole entry, looked up): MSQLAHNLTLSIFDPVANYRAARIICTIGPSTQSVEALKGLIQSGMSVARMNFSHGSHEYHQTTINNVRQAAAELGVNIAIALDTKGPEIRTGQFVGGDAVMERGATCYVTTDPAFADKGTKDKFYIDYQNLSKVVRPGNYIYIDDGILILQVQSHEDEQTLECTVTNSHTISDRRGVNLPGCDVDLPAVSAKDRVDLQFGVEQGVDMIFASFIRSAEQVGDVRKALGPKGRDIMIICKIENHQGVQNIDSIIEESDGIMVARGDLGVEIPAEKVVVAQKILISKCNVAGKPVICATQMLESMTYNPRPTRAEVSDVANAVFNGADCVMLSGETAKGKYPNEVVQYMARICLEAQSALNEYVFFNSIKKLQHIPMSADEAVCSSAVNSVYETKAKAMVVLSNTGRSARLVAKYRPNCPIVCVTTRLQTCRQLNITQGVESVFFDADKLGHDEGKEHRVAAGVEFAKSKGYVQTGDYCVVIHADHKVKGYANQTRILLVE
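In 50 mM imidazole pH 7.2 with 7 mM MgCl2, LmPK (0.1 nM) turned over PEP (0.5 mM) and ADP (0.1 mM) for 1 h at room temperature. Luciferase read-out of ATP.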
SARS PLpro yeast-1: qHTS of Yeast-based Assay for SARS-CoV PLP; 330,000 compounds, 0.19% hits; S. cerevisiae expressing SARS-CoV PLpro, growth rescue; Potency, µM (series often up to 32.9 µM), without a hit: at the top dose activity, positive = growth rescue, usual class: activators; calls by dose curve; also: potency is read from the fitted curve at half-maximal effect; 0% is about no effect; nearly all actives have a fitted effect of over 55% in size
AMA1 RON2 block: qHTS for Inhibitors of AMA1-RON; Towards Development of Antimalarial Drug Lead: Primary Screen; 360,000 compounds, 0.2% hits; AlphaScreen AMA1-biotinylated RON2 peptide binding; AID 720542, 2013; Plasmodium falciparum AMA1 (3D7) - RON2 peptide interaction; Potency, µM (highest dose often 58.2 µM), inactives show at the top dose activity change, negative = inhibition, usual class: inhibitors;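 also: potency is read from the fitted curve at half-maximal effect; 0% = vehicle wells and -100% = peptide control; nearly all actives have a fitted effect of over 45% in size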
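AMA1 (3D7) with his tag at 25 nM final met compounds first, then biotinylated RON2 peptide at 25 nM; detection used donor plus acceptor beads, 10 µg/mL apiece, read by AlphaScreen after 30 min at room temperature.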
SARS PLpro yeast-2: qHTS of Yeast-based Assay for SARS-CoV PLP: Hit Validation; yeast expressing SARS-CoV PLpro, growth phenotype rescue; 1,000 compounds, 19% hits; calls only; shares compounds with SARS PLpro yeast-1; call rule not given here
* = called active by the depositor; i = inactive; ? = inconclusive; . = no result given; [ ] = another dose, or the depositor's remark. Unless noted, calls follow the shape of the dose curve; as a rule, active = well fitted curve in the direction sought with a large enough effect; inconclusive = small, poorly fitted or top-dose-only effect, or another doubt; inactive = no such curve, though single readings can be large; an effect the other way counts as inactive or inconclusive.

SMILES	TbPYK inhibitor	RE007 growth inh	LmPK inhibitor	SARS PLpro yeast-1	AMA1 RON2 block	SARS PLpro yeast-2
COc1ccc(CNC(=O)c2ccc(S(=O)(=O)N3CCCC3)cc2)cc1OC	1.4%	5.1%	-4.4%	?	-3.6%	i
O=C(/C=C/c1ccco1)Oc1cc(Br)cc(/C=N/NC(=O)c2ccccc2O)c1	2.4%	-28.4%	6.2%	.	10.5%	i
O=C1/C(=C/c2cccs2)N=C(c2cccs2)N1Nc1ccccc1	-0.3%	49.8%	-0.5%	?	-20.7%	i
COC(=O)CNC(c1ccccc1)c1cc(C)ccc1NC(=O)c1cccc(Cl)c1 (configuration not stated)	-3.8%	-11.9%	3.8%	?	2.2%	i
CCOC(=O)[C@H]1[C@H]2COc3ccc(Br)cc3[C@@H]2N2C(=O)CN(Cc3ccco3)C(=O)[C@@]12C	-14.8%	-2.7%	.	?	-8.0%	i
COc1ccc(S(=O)(=O)N(CCc2ccccc2)CC(=O)O)cc1Cl	-5.9%	17.3%	4.5%	?	62.8%	i
O=C(Nc1nc2ccccc2s1)c1c(F)cccc1Cl	4.6%	-23.3%	-1.3%	1.2%	-1.0%	.
CC(=O)c1cccc(CN2CCC(C(=O)Nc3ccc(Oc4cccnc4)cc3)CC2)c1	-2.9%	-2.9%	-3.5%	?	-27.8%	i
O=c1c(Br)c(Br)cnn1-c1ccccc1	5.3%	?	2.8%	0.6%	2.6%	.
CC(C)c1ccc(C2=CC(c3cccc(Cl)c3)n3c(nc4ccccc43)N2)cc1 (configuration not stated)	2.6%	.	.	.	.	.
O=C1CC[C@@]2(O)[C@H]3Cc4ccc(O)c5c4[C@@]2(CCN3CC2CC2)[C@H]1O5	1.0%	10.3%	1.0%	?	-1.4%	i
COC(=O)COc1cc(Br)c(/C=C2/SC(=O)N(CC(=O)N3CCCC3)C2=O)cc1OC	1.2%	4.9%	-2.3%	2.0%	31.6%	.
Cc1ccc(-c2cc(C(=O)NCc3cnn(C)c3C)c3cc(Br)ccc3n2)cc1	-2.3%	-2.8%	1.6%	?	-13.0%	i
Cc1cc(C(=S)N2CCOCC2)c(C)n1-c1ccc(Cl)cc1	-24.2%	3.6%	1.8%	26.9%	-1.6%[11.6 µM]	.
CCCN(CCc1cccs1)[C@H]1CCc2c(O)cccc2C1	-4.6%	.	.	.	.	.
Oc1ccc(CN2CCC(Cc3ccccc3)CC2)c2cccnc12	-2.7%	-11.5%	-2.5%	2.51µM*	-66.3%	?
N#C/C(=C\C=C\c1ccccc1[N+](=O)[O-])C(=O)NC1CCCCC1	-3.0%	-2.6%	8.7%	?	-9.7%	i
C=CCn1c(=N)n(CC(=O)c2ccc(OC)cc2)c2ccccc21	-17.4%	-9.9%	4.9%	-2.6%	1.3%	.
O=C(NNC1=C(C(=O)C(F)(F)F)CCC1)c1cccnc1	1.9%	15.4%	7.6%	1.9%	111.7%	.
COc1ccc(/C=N/Nc2nonc2N)c(OC)c1	-1.8%	-4.0%	1.8%	-0.3%	5.9%	.
CCc1oc(C(=O)O)cc1CN(CC)CC	-3.9%	-9.3%	-1.3%	.	-16.1%	.
CCCCNC(=O)N1CCc2ccccc2C1	7.4%	-6.2%	0.2%	3.16µM*	-1.6%	i
COc1cccc(OCCSc2nc(N)cc(N)n2)c1	0.6%	-8.8%	-16.6%	.	8.7%	i
CCN1C(=O)/C(=C2/C=CC=CN2C)OC1=S	-6.5%	-19.6%	-3.2%	11.2µM*	-4.6%	i
COc1ccc(-n2ccn(CC(=O)Nc3ccc(C)cc3C)c(=O)c2=O)cc1	0.5%	.	.	.	.	.
COc1ccc(NC(=O)CSc2ccc(-c3ccccn3)nn2)cc1OC	3.3%	-19.5%	-0.5%	10µM*	-4.1%	i
COc1ccc(-c2nc(C)c(CCNC(=O)c3ccco3)s2)cc1	-4.9%	.	.	.	.	.
O=C(N/N=C/c1cc(Cl)ccc1O)C(=O)Nc1ccccc1OC(F)(F)C(F)F	-1.8%	-24.8%	-0.2%	2µM*	22.6%	i
COc1cccc(S(=O)(=O)N(C)C[C@H]2OCc3cnnn3CCCC(=O)N([C@@H](C)CO)C[C@H]2C)c1	2.0%	-6.0%	.	.	-4.3%	.

From PubChem BioAssay
